Compound activity (PubChem BioAssay)
Shown are actives, neighbours in structure and some others; about 3.5% of the full set was active somewhere.
BoNT A protease = BoNT/A light chain protease inhibitors, primary screen, biochemical, flow cytometry, MLPCN library. Botulinum neurotoxin type A light chain protease (Clostridium botulinum A str. ATCC 3502). multiplex microsphere protease substrate cleavage. inhibition, % at 10 µM. 0.17% of 360,000 active; also: plate controls were buffer without enzyme for full effect and enzyme alone for no effect
Anthrax LF prot = Bacillus anthracis LF protease inhibitors, primary screen, biochemical, multiplex microsphere, MLPCN library; Lethal factor (Bacillus anthracis), P15917; multiplex microsphere protease cleavage assay; inhibition, % at 10 µM; 0.12% of 360,000 active; AID 588501, 2011; also: plate controls were buffer without enzyme for full effect and enzyme alone for no effect
Autofluor counter = counter-screen for toxin protease inhibitors: compound fluorescence; compound autofluorescence counterscreen, microsphere flow cytometry; hits give high values; fluorescence intensity (test concentration not listed); 3.1% of 360,000 active; AID 624483; in the data active = fluorescence intensity above about 16000; inconclusive = no clear call, values can overlap the other calls
BoNT-F LC inh = BoNT/F light chain protease inhibitors, primary screen, biochemical, flow cytometry, MLPCN library; 0.22% of 360,000 active; Botulinum neurotoxin type F light chain protease (Clostridium botulinum); inhibition, % at 10 µM; Multiplex microsphere protease cleavage assay; in the data active = inhibition above about 35%, passing the limit was not always enough; inconclusive = no clear call, values can overlap the other calls; also: plate controls were buffer without enzyme for full effect and enzyme alone for no effect
Starred values were filed as active, the others as inactive; ? = inconclusive. Rule as the data show it, unless noted: active = inhibition above about 30%; inconclusive = no clear call, values can overlap the other calls; inactive = below that.

SMILES	BoNT A protease	Anthrax LF prot	Autofluor counter	BoNT-F LC inh
CCOC(=O)CSc1nc2c(c(=O)[nH]c(=O)n2C)n1CCCc1ccccc1	-2	-2	22767*	-3
COc1ccc(-c2[nH]nc3c2C(c2ccsc2)C(C#N)=C(N)O3)cc1 (stereo not given)	-1	-4	16667*	-4
CC1(C)CC(=O)C(C=NCCc2ccc(S(N)(=O)=O)cc2)=C(O)C1	-2	-2	23978*	-7
CCN(CC)CCNC(=O)c1ccc(NC(=O)Cc2ccsc2)cc1	0	3	6089	0
CC(C)OCCCn1c(=N)c(C(N)=S)cc2c(=O)n3ccccc3nc21	35*	-52	5395	-56
CC(C)NC(=O)C1(C)CCN1C(=O)c1ccccc1Oc1ccccc1 (stereo not given)	0	0	3905	0
Cc1cccc(C(=O)N2CCN(S(=O)(=O)N3CCCCCC3)CC2)c1	1	-3	4027	1
CCS(=O)(=O)N1CCC(C(=O)Oc2ccc(C(=O)OC)cc2)CC1	1	-2	5488	-9
CCC(=O)N1CCc2cc(Br)cc(S(=O)(=O)NCc3ccccc3OC)c21	-2	-11	3750	3
CC(C)(NO)/C(=N\O)c1ccccc1	0	-2	2703	6
COc1ccccc1NC(=O)N1CCN(c2cccc(C(F)(F)F)c2)CC1	-1	-1	23145*	-3
CC(NC(=O)COC(=O)Cc1ccsc1)C1CC2CCC1C2 (stereo not given)	-3	-2	24292*	-4
Cc1ccc(/C=C2/SC(=S)N(C3CCCCC3)C2=O)o1	39*	24	3828	26
CCN1CCN(Cc2c(OC)ccc3ccccc23)CC1	4	0	19532*	4
CCN(CC(=O)Nc1ccc2c(c1)OCCO2)Cc1cc(=O)oc2c(C)c(C)ccc12	?	-2	20523*	9
C/C(=N/NC(=O)CN(c1ccccc1)S(=O)(=O)c1ccccc1)c1ccccc1O	-2	-9	4262	-4
Cc1cccc(C)c1Cn1c(C)c(C(=O)NCc2ccc([N+](=O)[O-])cc2)sc1=O	0	-4	5685	-12
CCOC(=O)N1CCN(c2ncnc3c2oc2nc(C(C)C)c4c(c23)CCC4)CC1	4	-5	20792*	4
CC1(C)COC2(OC1)C(=O)Nc1ccccc12	0	-1	4445	1
COc1cccc(S(=O)(=O)N(C)C[C@@H]2OCc3cnnn3CCCC(=O)N([C@@H](C)CO)C[C@H]2C)c1	0	-10	2939	-3
COc1ccc(S(=O)(=O)N2CCN=C2SCc2cccc(F)c2)cc1	0	2	6042	2
Cc1cccc(NC(=O)C2CCCN(C(=O)NC3CCCCC3)C2)c1C (stereo not given)	0	-1	22986*	-1
O=C(Nc1cccc(-c2cnc3ccccc3n2)c1)C1CC(=O)N(c2ccccc2)C1 (stereo not given)	-2	-2	6160	-5
Cc1ccc(S(=O)(=O)N(C)C)cc1NC(=O)CCNC(=O)c1ccco1	1	7	3539	15
O=C(CSc1nnc(Cc2ccccc2)c(=O)[nH]1)Nc1ccccc1	1	-1	6359	-2
SMILES	BoNT A protease	Anthrax LF prot	Autofluor counter	BoNT-F LC inh
Cc1oc2cc(O)ccc2c(=O)c1N1C(=O)c2ccccc2C1=O	1	-3	19700*	-1
COC(=O)[C@H](CC(C)C)NC(=O)N1CCN(c2cccc(C(F)(F)F)c2)CC1	-1	-1	23638*	-1
O=c1nc(N(c2ccccc2)c2ccccc2)[nH]c(=O)[nH]1	?	-1	20223*	-3
CC(=O)Nc1ccc(NS(=O)(=O)c2cccc3nonc23)cc1	0	-2	5602	5
FC(F)Sc1nnc(-c2cccs2)n1-c1ccccc1	1	2	19168*	1
O=C(CC1SC(=O)N(c2ccccc2)C1=O)Nc1ccccc1 (stereo not given)	1	-3	21831*	-4
CCc1cccc(Oc2nn[nH]n2)c1	-3	0	24949*	-4
COc1ccc(OC)c(N2C(=O)C(Cl)=C(N3CCOCC3)C2=O)c1	0	-2	11439	1
Clc1ccc(C(c2cccs2)N2CCNCC2)cc1 (stereo not given)	0	-11	3541	-12
COc1ccc(Cl)cc1N(CC(=O)Nc1ccccc1SC)S(C)(=O)=O	?	2	19767*	0
COc1cc(C(=S)N2CCOCC2)cc(OC)c1OS(=O)(=O)c1ccc(C)cc1	3	-13	3529	?
Cc1ccc(NC(=O)CC2SC3=NCCN3C2=O)cc1 (stereo not given)	2	0	22351*	0
COc1ccc(CC(=O)Nc2ccc(-c3noc(-c4ccccc4OC)n3)cc2)cc1	?	-2	22431*	0
O=C(NCc1ccccn1)Nc1ccc2c(c1)OCO2	-3	-2	17706*	0
N#Cc1cccc(NC(=O)CN2C(=O)NC(Cc3ccccc3)C2=O)c1 (stereo not given)	-4	-6	4808	-13
CN1CCc2c(sc3nc(SCC(N)=O)n(-c4ccccc4)c(=O)c23)C1	1	-8	?	3
CC(=O)C1=CCC(c2cccc(Cl)c2)N(S(=O)(=O)c2ccc(C)cc2)C1 (stereo not given)	-1	-5	5560	4
ONC(=Nc1ccccc1)c1ccc(Cl)cc1	2	-1	21077*	4
CCOC(=O)C1=CC(=O)CC(C)(C)O1	0	1	3848	2
COC(=O)CCC(=O)Nc1ccc(S(=O)(=O)Nc2cc(OC)nc(OC)n2)cc1	-2	-3	3679	-3
CCCCC(=O)Nc1ncc(Br)s1	7	0	21554*	6
O=C1NC(=O)N(CCC2=CCCCC2)C(=O)/C1=C/c1cccs1	12	?	3753	37*
Cc1cc(C(=O)Nc2ccccn2)cs1	0	-2	22600*	0
CC(C)n1cc(C(=O)N2CCCC(N3CCN(c4cccc(Cl)c4)CC3)C2)cn1 (stereo not given)	0	2	5439	-2
CCc1noc(C)c1C(=O)Nc1sc(C(=O)N(C)C)c(C)c1C#N	-3	5	7183	-4
O=C1c2ccccc2S(=O)(=O)N1CC(O)Cn1ccc2ccccc21 (stereo not given)	156*	29	22501*	25
O=C(NN=Cc1ccccc1C(=O)O)c1cccc(S(=O)(=O)Nc2cccc(C(F)(F)F)c2)c1	0	-2	3934	0
COc1ccc(Cl)cc1NC(=O)CSc1nnc(-c2ccco2)o1	3	-3	?	?
COc1ccc(NC(=O)c2c(C(F)(F)F)nn(C)c2SCc2ccccc2)cc1	-1	-2	16890*	-3
COc1ccc(C(=O)Nc2nc3ccccc3[nH]2)cc1OC	-4	-2	21383*	-12
